Source: PubChem BioAssay
CCHFV vOTU inh – CCHFV vOTU protease inhibitors, primary screen, biochemical, Pep-AMC substrate, fluorescence; inhibition, % at 11.5 µM; AID 651958, 2012; Crimean-Congo hemorrhagic fever virus L polyprotein viral ovarian tumor (vOTU) protease …; 0.55% of 370,000 active; in the data active means inhibition above about 30%
BJeLR lethal – MLPCN primary cell-based screen for lethality selective to Ras in HRASV12 cells; BJeLR (HRASV12) viability, CellTiter-Glo ATP luminescence, 48 h; inhibition, % (test concentration not listed); 0.17% of 300,000 active; AID 1554, 2009; in the data active means inhibition above about 50%
Y pestis TopoI – Yersinia pestis topoisomerase I inhibitors, primary screen, biochemical, cleavage product accumulation, plate reader, single point; 0.064% of 360,000 active; AID 504884, 2011; activity, % at 10 µM; Y. pestis Topo-I cleavage product accumulation; in the data active means activity above about 50%, passing the limit was not always enough
BioA inh – M. tuberculosis BioA enzyme inhibitors, primary screen, biochemical, plate reader, single point, HTS; 7,8-diaminopelargonic acid synthase BioA (Mycobacterium tuberculosis); purified M. tuberculosis BioA enzyme; inhibition, % at 9.99 µM; 0.096% of 360,000 active; AID 602481, 2012; in the data active means inhibition above about 40%
Mtb betalactam – beta-lactam sensitization of Mtb H37Rv, H37Rv; M. tuberculosis H37Rv growth with meropenem, percent inhibition; inhibition, % at 25 µM; 0.27% of 330,000 active; AID 434955, 2010; call rule not given here;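 further: growth measured after seven days incubation then overnight dye step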
RecA intein inh – Mtb RecA intein splicing inhibitors, primary screen, biochemical, fluorescence, HTS. AID 2221, 2009. cell-free RecA intein splicing. inhibition, % (no concentration beside the values). Protein RecA (Mycobacterium tuberculosis (strain ATCC 25618 / H37Rv)), P9WHJ3. 0.75% of 290,000 active; in the data active means inhibition above about 30%
Hits are given with their value; - = inactive; ? = inconclusive; . = not tested or not shown; + = active, no number. The list is not random: actives were taken first. Their share in the collection is about 1.1%.

SMILES	CCHFV vOTU inh	BJeLR lethal	Y pestis TopoI	BioA inh	Mtb betalactam	RecA intein inh
CCn1c(=O)c(C(=O)CN(C)Cc2ccc(F)cc2)c(N)n(Cc2ccccc2)c1=O	-	-	-	-	-	-
COc1ccc(/C=C/C(=O)c2cc(F)ccc2OC(=O)c2ccccc2C)cc1OC	-	77	-	-	-	-
COc1ccc2[nH]c(=O)c(CN(Cc3cccs3)S(=O)(=O)c3cccc4nsnc34)cc2c1	-	52	-	-	-	-
CCc1[nH]nc2c1C(c1cccc(OC(=O)N3CCOCC3)c1)C(C#N)=C(N)O2 (stereo unspecified)	-	-	-	.	-	69
CN1CCN(C(=O)C[C@@H]2CC[C@H]3[C@@H](COC[C@@H](O)CN3S(=O)(=O)c3cccc(Cl)c3)O2)CC1	.	.	.	-	.	.
COC(=O)C(C(C)=O)C1=C/C(=N\S(=O)(=O)c2ccc(C)cc2)c2ccccc2C1=O (stereo unspecified)	.	-	-	-	-	-
CC(=O)N1C[C@@H]2[C@H](c3ccccc31)[C@@H](CO)N2C(=O)c1ccc(F)cc1	.	.	.	-	.	.
Cc1nc2c(=O)n(C)c(=O)n(C)c2nc1Cl	-	-	-	.	-	45
C[C@@H]1CN([C@@H](C)CO)S(=O)(=O)c2ccc(C#CCN(C)C)cc2O[C@H]1CN(C)Cc1cccnc1	.	.	.	-	.	.
CCCNC(=O)C[C@@H]1CC[C@@H]2[C@@H](COc3ccc(NC(=O)C4CCCC4)cc3C(=O)N2C)O1	.	.	.	-	.	.
COc1ccccc1CNC(=O)C[C@@H]1C=C[C@H](NC(=O)CN(C)C)[C@H](CO)O1	.	.	.	-	.	.
O=C(O)c1ccc(-n2ccnc2)c([N+](=O)[O-])c1	-	-	-	-	-	-
O=S1(=O)C=C(Sc2nc3ccccc3s2)c2ccccc21	.	56	.	.	-	-
C[C@@H]1CCCCO[C@H](CN(C)C(=O)Nc2ccc(F)cc2)[C@@H](C)CN([C@@H](C)CO)C(=O)c2cc(NC(=O)c3ccccc3)ccc2O1	.	.	.	-	.	.
CN1\C(=C/C=C/C=C/C=[N+](C)C)C(C)(C)c2ccccc21	-	-	+	.	.	-
O=C(C1CCOCC1)N1C[C@@H]2[C@H](c3ccccc31)[C@H](CO)N2Cc1ccccc1	.	.	.	-	.	.
CC(C)OC(=O)CSc1nnc(CNc2ccc(Cl)cc2)n1C	-	-	-	.	-	-
Cc1[nH]n(-c2ccccc2)c(=O)c1C(c1ccccc1[N+](=O)[O-])C(C#N)C#N (stereo unspecified)	-	-	-	-	-	64
C/C(=N\NC(=O)c1ccc([N+](=O)[O-])cc1)c1cc2ccccc2oc1=O	-	-	-	-	-	87
O=[N+]([O-])c1ccc(N2CCOCC2)c2ccncc12	-	-	-	.	-	30.1
O=C(CN1CCOCC1)N[C@H]1CC[C@H](CCNC(=O)C2CCCCC2)O[C@H]1CO	.	.	.	-	.	.
Cc1ccc(-c2nn(CC(=O)NCc3cc(-c4nn(C)c(=O)c5ccccc45)ccc3C)c(=O)c3ccccc23)cc1	-	125	-	-	-	-
Cc1ccc(-c2ccc(/C=C3\SC(N4CCOCC4)=NC3=O)o2)cc1	-	-	-	.	-	-
O=C(COC(=O)C1CCN(c2ccc(C(F)(F)F)cn2)CC1)c1ccccc1Cl	-	-	52	-	-	-
O=P(c1ccccc1)(c1ccccc1)c1nc(-c2ccccc2)oc1N1CCOCC1	-	-	58	-	-	-
SMILES	CCHFV vOTU inh	BJeLR lethal	Y pestis TopoI	BioA inh	Mtb betalactam	RecA intein inh
Nc1c(-c2ccccc2)c(CSc2nc3ccccc3[nH]2)nn1-c1ccc(Cl)cc1	-	-	-	.	-	-
COCCCn1c(-c2ccc(OC)cc2)cc(C(=O)NC2CCCCCCC2)c1C	-	-	56	.	-	-
CC(C)c1ccc(C2C3CSCC=C3C(C#N)=C(N)C2(C#N)C#N)cc1 (stereo unspecified)	.	-	.	.	-	36.4
Nc1nc(-c2ccc(Cl)cc2)c(S(=O)(=O)c2ccccc2)s1	-	-	-	.	-	-
Cc1ccc(-c2cc3c(N=O)c4ccccc4c-3n[nH]2)cc1	-	70	-	.	-	-
N#C/C(=C\c1cn(Cc2ccccc2F)c2ccccc12)C(=O)NCc1ccco1	-	-	83	.	-	-
N#Cc1cc([N+](=O)[O-])ccc1NC(=O)COC(=O)CCC1CCCCC1	-	-	.	.	-	60
CCOC(=O)C1Nc2ccc(C(F)(F)F)cc2C2c3ccccc3CC12 (stereo unspecified)	-	-	-	-	-	-
Cc1[nH]n(-c2ccccc2)c(=O)c1C(c1ccccc1C(=O)O)c1c(C)[nH]n(-c2ccccc2)c1=O	-	-	-	.	-	-
COCC(=O)N(C)C[C@H]1Oc2cc(C#CCC(C)C)ccc2S(=O)(=O)N([C@H](C)CO)C[C@@H]1C	.	.	.	-	.	.
CN1CC=C2C(C#N)=C(N)C(C#N)(C#N)C(c3ccncc3)C2C1 (stereo unspecified)	.	-	-	-	-	-
COc1ccc(N2C(=O)NC(=O)/C(=C/c3cccc(OC(=O)c4cccs4)c3)C2=O)cc1Cl	-	-	.	.	?	-
CCCCCCCCN1C(=O)[C@@H](CC(=O)NCCC(C)C)C[C@@]2(C(=O)OC)C1=C[C@H](C(C)(C)C)O[C@@H]2C	-	.	.	.	.	.
O=C(C[C@@H]1CC[C@@H](NS(=O)(=O)c2ccc(F)cc2)[C@H](CO)O1)NC1CCCCC1	.	.	.	-	.	.
O=C(O)c1nn(CCOc2cccc(Br)c2)c(=O)c2ccccc12	-	-	52	-	-	-
COc1ccc(NC(=O)CSc2nc3c(cc2C#N)CN(C)CC3)cc1	-	-	-	-	-	-
CC(C)C[C@H](N)c1nnc(S(=O)(=O)Cc2ccc(F)cc2)o1	.	-	-	-	-	34
Cc1nc(N2[C@@H](C#N)[C@@H](c3ccccc3)[C@@H]2CO)sc1C	.	.	.	-	.	.
COc1ccc(/C=C/c2nc3ccccc3n2C)cc1	-	80	-	.	-	-
CN(C)CCNC(=O)c1cc2c(s1)-c1ccc(Cl)cc1SC2	-	79	-	-	-	-
C[C@@H]1CN([C@H](C)CO)S(=O)(=O)c2ccc(C#CC3CCCC3)cc2O[C@@H]1CN(C)C(=O)Nc1cc(F)ccc1F	.	.	.	-	.	.
O=C1CC(c2cccnc2)=NN1c1ccccc1	-	-	-	-	-	64
COc1ccc(CCC(=O)Nc2c(-c3ccc(N(C)C)cc3)[nH][nH]c2=O)cc1	109	.	.	-	.	.
COc1ccc(NC(=O)N(C)C[C@H]2Oc3ccc(NC(=O)CCC(F)(F)F)cc3CC(=O)N([C@@H](C)CO)C[C@H]2C)cc1	.	.	.	-	.	.
